# “And” between values parts separate entries of the source, which are not always exact repeats. Equal values may be shown once. In all, about 5,500 compounds went through this assay and about 2,000 (36%) were called active. About 18% were inconclusive and are not listed. The list shows a part of the results. Values without a mark were called inactive. Cut-off read from the data, not from the text of the source: active = normalized growth mostly below about 0.91 (no sharp cut-off); inconclusive = no clear call, values can overlap the other calls; inactive = mostly above about 0.92.
# Assay: chemical genetic growth profiling, strain panel (AID 1159580);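 note: tested at 20 µM; growth read once vehicle control cultures reached saturation at 30 °C; 1 = growth at the plate median or of vehicle wells; lower values mean less growth of the strain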
# Details: S. cerevisiae deletion strains, growth OD
structure (smiles),measurement,setting,value
CCCCCC1C(=O)CCC1CC(=O)OC (stereo not given),normalized growth,"locus YAL013W, strain DEP1, hits give low values",0.988
same,normalized growth,"locus YAL021C, strain ccr4, hits give low values",1.04
same,normalized growth,"locus YAL026C, strain drs2, hits give low values",0.988
same,normalized growth,"locus YAL030W, strain snc1, hits give low values",0.981
same,normalized growth,"locus YBL061C, strain skt5, hits give low values",0.984
same,normalized growth,"locus YBR009C, strain hhf1, hits give low values",0.972
same,normalized growth,"locus YBR021W, strain FUR4, hits give low values",0.921
same,normalized growth,"locus YBR023C, strain chs3, hits give low values",0.977
same,normalized growth,"locus YBR171W, strain sec66, hits give low values",0.96
same,normalized growth,"locus YBR229C, strain ROT2, hits give low values",0.991
same,normalized growth,"locus YBR231C, strain swc5, hits give low values",0.978
same,normalized growth,"locus YBR279W, strain paf1, hits give low values",0.986
same,normalized growth,"locus YCL011C, strain gbp2, hits give low values",0.988
same,normalized growth,"locus YCL016C, strain dcc1, hits give low values",0.979
same,normalized growth,"locus YCL029C, strain bik1, hits give low values",0.958
same,normalized growth,"locus YCL061C, strain MRC1, hits give low values",0.984
same,normalized growth,"locus YCL069W, strain vba3, hits give low values",0.986
same,normalized growth,"locus YCR088W, strain abp1, hits give low values",0.973
same,normalized growth,"locus YDL005C, strain med2, hits give low values",0.97
same,normalized growth,"locus YDL035C, strain GPR1, hits give low values",0.974
same,normalized growth,"locus YDL040C, strain nat1, hits give low values",0.981
same,normalized growth,"locus YDL074C, strain BRE1, hits give low values",0.992
same,normalized growth,"locus YDL101C, strain DUN1, hits give low values",1.01
same,normalized growth,"locus YDL134C, strain PPH21, hits give low values",1.01
same,normalized growth,"locus YDL185W, strain tfp1, hits give low values",0.931
same,normalized growth,"locus YDL192W, strain arf1, hits give low values",0.97
same,normalized growth,"locus YDR001C, strain nth1, hits give low values",0.984
same,normalized growth,"locus YDR069C, strain doa4, hits give low values",0.999
same,normalized growth,"locus YDR101C, strain arx1, hits give low values",0.96
same,normalized growth,"locus YDR137W, strain rgp1, hits give low values",0.996
same,normalized growth,"locus YDR150W, strain NUM1, hits give low values",0.975
same,normalized growth,"locus YDR159W, strain sac3, hits give low values",0.969
same,normalized growth,"locus YDR162C, strain NBP2, hits give low values",1.03
same,normalized growth,"locus YDR195W, strain ref2",0.991
same,normalized growth,"locus YDR297W, strain sur2, hits give low values",0.978
same,normalized growth,"locus YDR318W, strain mcm21, hits give low values",0.961
same,normalized growth,"locus YDR334W, strain swr1, hits give low values",0.986
same,normalized growth,"locus YDR335W, strain msn5, hits give low values",1.01
same,normalized growth,"locus YDR388W, hits give low values",0.954
same,normalized growth,"locus YDR392W, strain spt3, hits give low values",0.975
same,normalized growth,"locus YDR502C, strain sam2, hits give low values",0.996
same,normalized growth,"locus YEL003W, strain gim4, hits give low values",0.987
same,normalized growth,"locus YEL037C, strain rad23, hits give low values",0.984
same,normalized growth,"locus YEL061C, strain CIN8 (second series), hits give low values",0.989
same,normalized growth,"locus YEL061C, strain CIN8, hits give low values",0.991
same,normalized growth,"locus YER015W, strain faa2, hits give low values",0.98
same,normalized growth,"locus YER016W, strain bim1, hits give low values",0.986
same,normalized growth,"locus YER110C, hits give low values",0.898 (active)
same,normalized growth,"locus YER111C, strain swi4, hits give low values",0.982
same,normalized growth,"locus YER155C, strain BEM2 (second series), hits give low values",0.95
same,normalized growth,"locus YER155C, strain BEM2, hits give low values",0.952
same,normalized growth,"locus YER167W, strain BCK2, hits give low values",0.97
same,normalized growth,"locus YFR010W, strain ubp6, hits give low values",0.987
same,normalized growth,"locus YGL078C, strain dbp3, hits give low values",0.966
same,normalized growth,"locus YGL086W, strain mad1, hits give low values",1.01
same,normalized growth,"locus YGL167C, strain pmr1, hits give low values",0.96
same,normalized growth,"locus YGL173C, strain kem1, hits give low values",0.967
same,normalized growth,"locus YGL227W, strain vid30, hits give low values",0.963
same,normalized growth,"locus YGL240W, strain doc1, hits give low values",0.994
same,normalized growth,"locus YGL248W, strain PDE1, hits give low values",1.04
same,normalized growth,"locus YGL253W, strain hxk2, hits give low values",0.981
same,normalized growth,"locus YGR078C, strain PAC10, hits give low values",1.04
same,normalized growth,"locus YGR135W, strain pre9, hits give low values",0.963
same,normalized growth,"locus YGR229C, strain SMI1, hits give low values",1.02
same,normalized growth,"locus YGR252W, strain gcn5, hits give low values",1.1
same,normalized growth,"locus YHR013C, strain ard1, hits give low values",1
same,normalized growth,"locus YHR027C, strain rpn1, hits give low values",0.992
same,normalized growth,"locus YHR030C, strain SLT2, hits give low values",0.979 and 0.975
same,normalized growth,"locus YHR079C, strain IRE1 (second series), hits give low values",0.957
same,normalized growth,"locus YHR079C, strain IRE1, hits give low values",0.975
same,normalized growth,"locus YHR094C, strain hxt1, hits give low values",0.986
same,normalized growth,"locus YHR129C, strain ARP1, hits give low values",0.993
same,normalized growth,"locus YHR142W, strain chs7, hits give low values",0.987
same,normalized growth,"locus YHR200W, strain rpn10, hits give low values",0.981
same,normalized growth,"locus YIL066C, strain RNR3, hits give low values",1
same,normalized growth,"locus YIL073C, strain SPO22, hits give low values",0.952
same,normalized growth,"locus YIL125W, strain kgd1, hits give low values",0.961
same,normalized growth,"locus YIR030C, strain dcg1, hits give low values",0.948
same,normalized growth,"locus YJL092W, strain hpr5, hits give low values",0.975
same,normalized growth,"locus YJL095W, strain BCK1 (second series), hits give low values",0.983
same,normalized growth,"locus YJL095W, strain BCK1, hits give low values",1.06 and 0.982
same,normalized growth,"locus YJL115W, strain asf1, hits give low values",0.966
same,normalized growth,"locus YJL129C, strain trk1, hits give low values",1
same,normalized growth,"locus YJL134W, strain LCB3, hits give low values",0.967
same,normalized growth,"locus YJL154C, strain vps35, hits give low values",0.976
same,normalized growth,"locus YJL164C, strain tpk1, hits give low values",0.992
same,normalized growth,"locus YJL166W, strain qcr8, hits give low values",0.978
same,normalized growth,"locus YJL168C, strain set2, hits give low values",0.951
same,normalized growth,"locus YJL187C, strain SWE1 (second series), hits give low values",1.03
same,normalized growth,"locus YJL187C, strain SWE1, hits give low values",0.977

# Reference: PubChem BioAssay AID1159580 (chemical genetic matrix, 2015)
